Measurements published in PubChem BioAssay (EPA / NIEHS).
Inconclusive results are not listed. Active and inactive are the calls of the source. Rule for the calls: active = hit-call score of the fitted dose curve at least 0.9, where 1 is the maximum; inconclusive = response in the unintended direction; inactive = score below 0.9.

What follows are molecules tested on Broad substrate specificity ATP-binding cassette transporter ABCG2 (Homo sapiens) (UniProt Q9UNQ0) (assay: CLD_ABCG2_24hr: CellzDirect (CLD) Gene Expression Assay for ABC Transporter (ABCG2) at 24 hours (AID 2283685)).
Chain of Broad substrate specificity ATP-binding cassette transporter ABCG2 (Homo sapiens) (Q9UNQ0 whole entry, looked up): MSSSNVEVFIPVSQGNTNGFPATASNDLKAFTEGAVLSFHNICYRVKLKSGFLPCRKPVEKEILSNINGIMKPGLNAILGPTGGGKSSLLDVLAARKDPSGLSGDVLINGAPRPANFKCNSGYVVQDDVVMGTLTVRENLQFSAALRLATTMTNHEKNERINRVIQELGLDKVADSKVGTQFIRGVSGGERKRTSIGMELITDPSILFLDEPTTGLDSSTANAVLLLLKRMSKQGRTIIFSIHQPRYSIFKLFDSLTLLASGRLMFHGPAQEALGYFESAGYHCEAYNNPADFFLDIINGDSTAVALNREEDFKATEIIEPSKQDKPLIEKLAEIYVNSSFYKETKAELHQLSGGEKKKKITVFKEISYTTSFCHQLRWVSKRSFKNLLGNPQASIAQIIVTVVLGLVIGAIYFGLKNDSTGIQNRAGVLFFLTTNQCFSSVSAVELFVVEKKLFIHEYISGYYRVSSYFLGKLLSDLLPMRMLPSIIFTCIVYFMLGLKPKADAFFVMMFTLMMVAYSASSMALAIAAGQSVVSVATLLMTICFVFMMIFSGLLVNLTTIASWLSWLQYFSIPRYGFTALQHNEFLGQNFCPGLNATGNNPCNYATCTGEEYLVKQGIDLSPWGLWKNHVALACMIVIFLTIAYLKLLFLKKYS
Outline: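 ABCG2 mRNA induction, read as gain of chemiluminescent signal over 0.2% DMSO, was measured by quantitative nuclease protection at 24 h. Cultured human liver hepatocytes were given fresh dosing solutions of test chemicals at several concentrations each day.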

SMILES | outcome | AC50
Nc1nc(N)nc(NC2CC2)n1 | inactive | –
CCOP(=S)(OCC)OC(Cl)C(Cl)(Cl)Cl (stereo not given) | inactive | –
CCOP(=S)(OCC)SCCSCC | inactive | –
CC[C@H](C)[C@H]1O[C@]2(C=C[C@@H]1C)C[C@@H]1C[C@@H](C/C=C(\C)[C@@H](O[C@H]3C[C@H](OC)[C@@H](O[C@H]4C[C@H](OC)[C@@H](NC)[C@H](C)O4)[C@H](C)O3)[C@@H](C)/C=C/C=C3\CO[C@@H]4[C@H](O)C(C)=C[C@@H](C(=O)O1)[C@]34O)O2 | inactive | –
Cc1nn(-c2cc(NS(C)(=O)=O)c(Cl)cc2Cl)c(=O)n1C(F)F | inactive | –
CCCOCC(=Nc1ccc(Cl)cc1C(F)(F)F)n1ccnc1 | – | 20 µM (active)
C[Si](Cn1cncn1)(c1ccc(F)cc1)c1ccc(F)cc1 | inactive | –
CCCSP(=O)(OCC)SCCC | inactive | –
S=C1NCCN1 | inactive | –
Cc1ccn2nc(S(=O)(=O)Nc3c(F)cccc3F)nc2n1 | inactive | –
CCOC(=O)CC(SP(=O)(OC)OC)C(=O)OCC (stereo not given) | inactive | –
CSc1nnc(C(C)(C)C)c(=O)n1N | inactive | –
FC(F)C(F)(F)OCC(Cn1cncn1)c1ccc(Cl)cc1Cl (stereo not given) | inactive | –
COc1ccc(C(=CC(=O)N2CCOCC2)c2ccc(Cl)cc2)cc1OC | inactive | –
CCOP(=O)(SC(C)CC)N1CCSC1=O (stereo not given) | inactive | –
CON=C(C(=O)OC)c1ccccc1CON=C(C)c1cccc(C(F)(F)F)c1 | inactive | –
N#CSCSC#N | inactive | –
CSC1=N[C@@](C)(c2ccccc2)C(=O)N1Nc1ccccc1 | inactive | –

SMILES | outcome | AC50
CCOP(=S)(Oc1cnc(C(C)(C)C)nc1)OC(C)C (stereo not given) | inactive | –
CCOP(=O)(OCC)Oc1cc(C)nc(C(C)C)n1 | inactive | –
CC(=NC#N)N(C)Cc1ccc(Cl)nc1 | inactive | –
CCCCSP(=O)(SCCCC)SCCCC | inactive | –
CNC(=O)ON=C(C)SC | inactive | –
COc1cc(OC)nc(Sc2cccc(Cl)c2C(=O)O)n1 | inactive | –
CC(C)N(C(=O)SCC(Cl)=C(Cl)Cl)C(C)C | inactive | –
C#CC(C)(C)NC(=O)c1cc(Cl)cc(Cl)c1 | inactive | –
Nc1c(Cl)cc([N+](=O)[O-])cc1Cl | inactive | –
CN(C)NC(=O)CCC(=O)O | inactive | –
CCc1cccc(CC)c1N(COC)C(=O)CCl | inactive | –
COc1cccc(C(=O)NN(C(=O)c2cc(C)cc(C)c2)C(C)(C)C)c1C | inactive | –
CCCSP(=O)(OCC)Oc1ccc(Br)cc1Cl (stereo not given) | inactive | –
CC(C)=CC1C(C(=O)OCN2C(=O)C3=C(CCCC3)C2=O)C1(C)C (stereo not given) | inactive | –
CN(C)C(=O)Nc1cccc(C(F)(F)F)c1 | inactive | –
C#CCC1=C(C)C(OC(=O)C2C(C=C(C)C)C2(C)C)CC1=O (stereo not given) | inactive | –
CC(COc1ccc(Oc2ccccc2)cc1)Oc1ccccn1 (stereo not given) | inactive | –
